Experiment [1] addresses Ribosomal protein S6 kinase alpha-6 (Homo sapiens) (UniProt Q9UK32). The settings on record: at 1 µM.
Experiment [2] deals with T1, Serine/threonine-protein kinase Sgk1 (Homo sapiens) (UniProt O00141).
T1 sequence (whole entry): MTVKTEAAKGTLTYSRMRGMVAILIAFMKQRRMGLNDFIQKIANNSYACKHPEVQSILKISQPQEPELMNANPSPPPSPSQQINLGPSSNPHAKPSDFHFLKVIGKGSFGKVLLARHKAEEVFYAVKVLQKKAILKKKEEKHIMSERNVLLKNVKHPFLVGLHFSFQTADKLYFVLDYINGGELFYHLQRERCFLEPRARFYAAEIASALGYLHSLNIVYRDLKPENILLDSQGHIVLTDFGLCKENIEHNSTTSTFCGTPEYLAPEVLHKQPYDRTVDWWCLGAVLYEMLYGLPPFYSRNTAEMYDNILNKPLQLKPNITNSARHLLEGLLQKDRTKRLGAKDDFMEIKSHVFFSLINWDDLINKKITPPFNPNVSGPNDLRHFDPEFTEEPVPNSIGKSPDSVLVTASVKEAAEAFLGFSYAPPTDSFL
The settings on record: at 0.1 µM.

Experiment [3] addresses T1, Serine/threonine-protein kinase Sgk1 (Homo sapiens). The settings on record: at 1 µM.
For experiment [4], the target named is T2, Serine/threonine-protein kinase Sgk2 (Homo sapiens) (UniProt Q9HBY8).
T2 sequence (whole entry): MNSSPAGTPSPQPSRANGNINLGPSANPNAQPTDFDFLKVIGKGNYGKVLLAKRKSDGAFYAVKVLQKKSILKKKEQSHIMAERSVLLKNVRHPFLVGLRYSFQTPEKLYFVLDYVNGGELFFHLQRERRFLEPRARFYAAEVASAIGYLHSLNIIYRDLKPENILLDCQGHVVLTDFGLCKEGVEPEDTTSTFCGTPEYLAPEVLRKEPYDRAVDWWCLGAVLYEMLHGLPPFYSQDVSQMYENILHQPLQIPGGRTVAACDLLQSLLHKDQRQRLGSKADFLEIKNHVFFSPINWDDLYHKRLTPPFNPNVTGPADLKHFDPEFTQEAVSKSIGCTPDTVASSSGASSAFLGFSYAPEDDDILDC
The settings on record: at 0.1 µM.

The target in experiment [5] is T2, Serine/threonine-protein kinase Sgk2 (Homo sapiens). The settings on record: at 1 µM.
For experiment [6], the target named is T3, Serine/threonine-protein kinase Sgk3 (Homo sapiens) (UniProt Q96BR1).
T3 sequence (whole entry): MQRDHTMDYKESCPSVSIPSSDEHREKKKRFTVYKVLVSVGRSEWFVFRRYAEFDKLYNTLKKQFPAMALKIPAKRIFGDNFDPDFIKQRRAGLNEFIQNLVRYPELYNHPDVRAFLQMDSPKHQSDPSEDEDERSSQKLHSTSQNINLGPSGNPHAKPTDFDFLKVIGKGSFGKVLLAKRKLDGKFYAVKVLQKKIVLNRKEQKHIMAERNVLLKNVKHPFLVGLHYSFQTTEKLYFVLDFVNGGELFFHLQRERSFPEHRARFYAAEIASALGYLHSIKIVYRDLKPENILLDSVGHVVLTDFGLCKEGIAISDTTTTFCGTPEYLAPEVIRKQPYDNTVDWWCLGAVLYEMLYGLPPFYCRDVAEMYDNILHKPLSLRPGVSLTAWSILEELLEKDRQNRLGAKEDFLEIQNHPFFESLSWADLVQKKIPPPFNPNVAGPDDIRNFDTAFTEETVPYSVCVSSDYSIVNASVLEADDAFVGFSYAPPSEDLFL
The note with it: at 0.1 µM.

For experiment [7], the target named is T3, Serine/threonine-protein kinase Sgk3 (Homo sapiens). The note with it: at 1 µM.
Experiment [8] deals with 5'-AMP-activated protein kinase catalytic subunit alpha-1 (Homo sapiens) (UniProt Q13131). The settings on record: at 0.1 µM.
5'-AMP-activated protein kinase catalytic subunit alpha-1 (Homo sapiens), sequence (Q13131 whole entry, looked up): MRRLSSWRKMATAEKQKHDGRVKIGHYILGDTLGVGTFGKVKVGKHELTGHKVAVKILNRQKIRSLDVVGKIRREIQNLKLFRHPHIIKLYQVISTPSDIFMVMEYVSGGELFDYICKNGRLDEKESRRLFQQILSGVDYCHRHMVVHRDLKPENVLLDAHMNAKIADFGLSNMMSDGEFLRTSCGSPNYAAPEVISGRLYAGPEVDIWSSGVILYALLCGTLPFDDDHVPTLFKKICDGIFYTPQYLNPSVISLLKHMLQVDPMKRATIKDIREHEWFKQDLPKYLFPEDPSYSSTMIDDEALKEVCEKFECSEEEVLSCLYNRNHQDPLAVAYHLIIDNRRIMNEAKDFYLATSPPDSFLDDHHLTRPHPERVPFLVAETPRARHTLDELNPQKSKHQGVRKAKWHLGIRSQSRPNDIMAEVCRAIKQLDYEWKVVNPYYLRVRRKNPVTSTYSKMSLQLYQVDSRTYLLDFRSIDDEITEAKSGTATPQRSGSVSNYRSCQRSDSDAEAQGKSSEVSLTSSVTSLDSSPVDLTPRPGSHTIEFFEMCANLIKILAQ
The target is the same in experiment [9]. The note with it: at 1 µM.
In experiment [10] the target is 5'-AMP-activated protein kinase catalytic subunit alpha-2 (Homo sapiens) (UniProt P54646). The settings on record: at 0.1 µM.
5'-AMP-activated protein kinase catalytic subunit alpha-2 (Homo sapiens), sequence (P54646 whole entry, looked up): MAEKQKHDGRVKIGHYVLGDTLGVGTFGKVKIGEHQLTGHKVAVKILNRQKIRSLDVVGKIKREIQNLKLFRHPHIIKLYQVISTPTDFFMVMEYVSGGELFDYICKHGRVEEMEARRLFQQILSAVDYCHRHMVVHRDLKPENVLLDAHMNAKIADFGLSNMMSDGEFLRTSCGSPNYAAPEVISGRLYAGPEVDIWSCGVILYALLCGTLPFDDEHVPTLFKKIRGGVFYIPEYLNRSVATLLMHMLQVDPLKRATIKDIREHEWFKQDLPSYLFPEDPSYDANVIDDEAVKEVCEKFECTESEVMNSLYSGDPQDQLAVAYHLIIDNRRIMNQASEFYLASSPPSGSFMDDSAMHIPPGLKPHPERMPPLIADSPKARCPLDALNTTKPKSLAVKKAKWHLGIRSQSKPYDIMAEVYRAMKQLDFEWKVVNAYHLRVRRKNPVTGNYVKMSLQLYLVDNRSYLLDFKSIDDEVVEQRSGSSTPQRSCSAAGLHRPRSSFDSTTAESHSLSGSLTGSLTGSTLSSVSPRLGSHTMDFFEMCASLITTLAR
Experiment [11] has the same target. The note with it: at 1 µM.
Experiment [12] has as its target T4, NUAK family SNF1-like kinase 1 (Homo sapiens) (UniProt O60285).
T4 sequence (whole entry): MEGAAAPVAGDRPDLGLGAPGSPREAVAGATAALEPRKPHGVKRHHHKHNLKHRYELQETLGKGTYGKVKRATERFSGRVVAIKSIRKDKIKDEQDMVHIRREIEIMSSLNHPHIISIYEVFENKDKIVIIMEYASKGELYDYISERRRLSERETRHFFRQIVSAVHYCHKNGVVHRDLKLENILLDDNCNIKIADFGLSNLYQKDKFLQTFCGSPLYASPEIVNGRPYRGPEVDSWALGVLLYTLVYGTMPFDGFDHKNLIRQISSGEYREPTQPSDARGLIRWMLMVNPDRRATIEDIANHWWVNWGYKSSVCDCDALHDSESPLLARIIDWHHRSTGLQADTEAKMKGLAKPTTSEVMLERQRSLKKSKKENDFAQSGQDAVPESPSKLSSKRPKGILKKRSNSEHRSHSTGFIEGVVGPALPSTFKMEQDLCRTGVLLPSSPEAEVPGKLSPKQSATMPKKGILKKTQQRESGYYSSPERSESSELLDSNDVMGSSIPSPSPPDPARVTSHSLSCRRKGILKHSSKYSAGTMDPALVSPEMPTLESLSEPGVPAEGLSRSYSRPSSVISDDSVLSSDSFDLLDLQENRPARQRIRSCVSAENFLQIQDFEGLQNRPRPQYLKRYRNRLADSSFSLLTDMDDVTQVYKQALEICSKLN
The note with it: at 0.1 µM.

In experiment [13] the target is T4, NUAK family SNF1-like kinase 1 (Homo sapiens). The settings on record: at 1 µM.
In experiment [14] the target is T5, Serine/threonine-protein kinase BRSK1 (Homo sapiens) (UniProt Q8TDC3).
T5 sequence (whole entry): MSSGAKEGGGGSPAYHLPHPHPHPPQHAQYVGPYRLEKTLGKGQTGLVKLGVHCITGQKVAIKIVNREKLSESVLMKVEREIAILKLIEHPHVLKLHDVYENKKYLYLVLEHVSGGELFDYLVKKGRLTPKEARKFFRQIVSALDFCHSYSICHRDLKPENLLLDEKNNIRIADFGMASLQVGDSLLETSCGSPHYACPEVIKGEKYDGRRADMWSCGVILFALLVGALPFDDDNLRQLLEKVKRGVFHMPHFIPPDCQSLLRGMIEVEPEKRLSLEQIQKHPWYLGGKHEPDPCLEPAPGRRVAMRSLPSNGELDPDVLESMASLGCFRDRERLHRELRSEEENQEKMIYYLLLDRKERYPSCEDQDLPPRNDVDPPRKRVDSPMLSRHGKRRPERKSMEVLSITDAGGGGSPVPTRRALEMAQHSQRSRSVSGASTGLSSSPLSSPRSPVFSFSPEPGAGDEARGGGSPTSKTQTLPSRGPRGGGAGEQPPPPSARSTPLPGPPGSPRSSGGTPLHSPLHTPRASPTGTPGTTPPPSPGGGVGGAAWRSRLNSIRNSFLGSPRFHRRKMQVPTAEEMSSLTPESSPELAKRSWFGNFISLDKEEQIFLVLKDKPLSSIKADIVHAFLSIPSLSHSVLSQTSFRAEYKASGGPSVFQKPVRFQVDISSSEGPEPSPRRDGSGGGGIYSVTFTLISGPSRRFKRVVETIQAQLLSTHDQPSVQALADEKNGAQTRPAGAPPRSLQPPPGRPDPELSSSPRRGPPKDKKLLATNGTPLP
The settings on record: at 0.1 µM.

For experiment [15], the target named is T5, Serine/threonine-protein kinase BRSK1 (Homo sapiens). The settings on record: at 1 µM.
In experiment [16] the target is T6, Serine/threonine-protein kinase BRSK2 (Homo sapiens) (UniProt Q8IWQ3).
T6 sequence (whole entry): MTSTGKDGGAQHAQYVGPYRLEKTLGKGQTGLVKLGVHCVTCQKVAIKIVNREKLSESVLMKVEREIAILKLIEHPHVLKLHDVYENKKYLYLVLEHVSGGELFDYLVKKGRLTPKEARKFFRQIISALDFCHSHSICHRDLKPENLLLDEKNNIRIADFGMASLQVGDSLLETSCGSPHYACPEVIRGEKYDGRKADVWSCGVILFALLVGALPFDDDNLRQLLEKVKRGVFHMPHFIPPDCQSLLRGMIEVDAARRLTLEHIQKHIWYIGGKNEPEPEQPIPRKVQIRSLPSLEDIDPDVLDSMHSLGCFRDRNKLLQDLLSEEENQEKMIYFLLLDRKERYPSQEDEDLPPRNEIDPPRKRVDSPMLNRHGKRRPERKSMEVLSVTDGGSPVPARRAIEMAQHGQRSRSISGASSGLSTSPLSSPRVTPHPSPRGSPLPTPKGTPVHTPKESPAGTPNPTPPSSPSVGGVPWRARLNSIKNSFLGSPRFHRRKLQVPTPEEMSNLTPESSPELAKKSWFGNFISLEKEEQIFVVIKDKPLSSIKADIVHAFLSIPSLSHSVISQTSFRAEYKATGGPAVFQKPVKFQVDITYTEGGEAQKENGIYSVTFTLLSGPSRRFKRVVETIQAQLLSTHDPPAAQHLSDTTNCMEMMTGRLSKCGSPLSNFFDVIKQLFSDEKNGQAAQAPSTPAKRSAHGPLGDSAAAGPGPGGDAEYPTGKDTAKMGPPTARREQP
The note with it: at 0.1 µM.

The target of experiment [17] is T6, Serine/threonine-protein kinase BRSK2 (Homo sapiens). The note with it: at 1 µM.
For experiment [18], the target named is Calcium/calmodulin-dependent protein kinase type 1D (Homo sapiens) (UniProt Q8IU85). The settings on record: at 0.1 µM.
Calcium/calmodulin-dependent protein kinase type 1D (Homo sapiens), sequence (Q8IU85 whole entry, looked up): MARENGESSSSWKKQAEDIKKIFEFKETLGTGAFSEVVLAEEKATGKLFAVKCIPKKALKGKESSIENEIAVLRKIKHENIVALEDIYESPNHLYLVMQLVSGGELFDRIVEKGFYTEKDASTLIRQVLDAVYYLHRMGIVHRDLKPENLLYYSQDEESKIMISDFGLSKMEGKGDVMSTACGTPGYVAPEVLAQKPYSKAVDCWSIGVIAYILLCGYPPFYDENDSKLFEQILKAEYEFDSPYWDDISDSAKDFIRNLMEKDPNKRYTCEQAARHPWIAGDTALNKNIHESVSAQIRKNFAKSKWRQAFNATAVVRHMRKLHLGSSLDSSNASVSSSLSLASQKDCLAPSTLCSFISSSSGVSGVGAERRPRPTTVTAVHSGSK
The target is the same in experiment [19]. The note with it: at 1 µM.
The target of experiment [20] is Calcium/calmodulin-dependent protein kinase type II subunit alpha (Homo sapiens) (UniProt Q9UQM7). The settings on record: at 0.1 µM.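 Also: reported values are averages (mean inhibition of CAMK2A).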
Calcium/calmodulin-dependent protein kinase type II subunit alpha (Homo sapiens), sequence (Q9UQM7 whole entry): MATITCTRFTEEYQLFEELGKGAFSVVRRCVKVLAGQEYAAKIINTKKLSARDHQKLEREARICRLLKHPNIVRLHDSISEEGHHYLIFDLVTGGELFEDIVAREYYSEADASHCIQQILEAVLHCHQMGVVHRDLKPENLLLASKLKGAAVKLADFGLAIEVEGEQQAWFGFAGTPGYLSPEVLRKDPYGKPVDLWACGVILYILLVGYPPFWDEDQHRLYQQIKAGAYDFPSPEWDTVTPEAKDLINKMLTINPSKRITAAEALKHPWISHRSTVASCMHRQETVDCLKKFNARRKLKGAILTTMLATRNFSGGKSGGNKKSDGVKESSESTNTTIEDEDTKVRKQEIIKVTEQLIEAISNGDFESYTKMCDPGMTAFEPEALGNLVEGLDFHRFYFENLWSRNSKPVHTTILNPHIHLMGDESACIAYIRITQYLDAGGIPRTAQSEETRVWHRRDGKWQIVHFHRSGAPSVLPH

As a reminder, the inhibition is the relative decrease from the control value, in per cent.

Ribosomal protein S6 kinase alpha-6 (Homo sapiens), sequence (Q9UK32 whole entry): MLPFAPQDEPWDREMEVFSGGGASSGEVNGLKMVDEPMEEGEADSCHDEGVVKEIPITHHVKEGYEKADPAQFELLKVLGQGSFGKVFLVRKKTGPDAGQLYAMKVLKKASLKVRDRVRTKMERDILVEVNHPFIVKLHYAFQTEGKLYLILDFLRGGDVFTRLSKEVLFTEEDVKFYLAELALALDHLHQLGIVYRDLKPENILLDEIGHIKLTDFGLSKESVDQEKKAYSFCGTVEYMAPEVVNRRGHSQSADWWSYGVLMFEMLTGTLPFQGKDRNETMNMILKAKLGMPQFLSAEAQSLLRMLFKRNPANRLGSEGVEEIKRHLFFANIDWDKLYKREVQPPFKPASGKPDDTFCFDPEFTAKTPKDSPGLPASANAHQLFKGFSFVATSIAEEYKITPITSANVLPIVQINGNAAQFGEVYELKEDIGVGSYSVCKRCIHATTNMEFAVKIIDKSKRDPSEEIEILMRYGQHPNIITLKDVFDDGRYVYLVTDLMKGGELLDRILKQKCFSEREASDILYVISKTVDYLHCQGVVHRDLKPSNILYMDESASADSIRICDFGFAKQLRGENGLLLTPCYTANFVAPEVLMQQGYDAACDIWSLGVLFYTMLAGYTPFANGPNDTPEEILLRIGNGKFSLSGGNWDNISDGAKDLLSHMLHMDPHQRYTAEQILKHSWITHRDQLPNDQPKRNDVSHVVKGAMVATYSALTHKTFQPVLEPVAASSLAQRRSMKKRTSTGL

With `Nc1nccc(-c2c(-c3ccc(F)cc3)ncn2CCCN2CCOCC2)n1`, the inhibition amounted to 3.56% in experiment [1]; 1.7% in experiment [2]; 5.95% in [3]; 0.32% in experiment [4]; 6.95% in experiment [5]; 3.43% in experiment [6]. The inhibition worked out at 3.38% in experiment [7]; 3.37% in experiment [8]; 3.19% in experiment [9]; 3.33% in [10]; 4.51% in experiment [11]; 3.4% in experiment [12]. For the same molecule, the inhibition is -1.7% in [13]; 0.99% in [14]; -1.18% in [15]; 0.6% in [16]; 1.72% in experiment [17]; 0.27% in experiment [18]. For the same molecule, the inhibition was -0.53% in experiment [19] and 2.67% in experiment [20].

With `Cc1ccc(NC(=O)CC2CC2)cc1-c1ccc(C(=O)NCC2CC2)cc1`, the inhibition in experiment [1] worked out at 1%; in experiment [2] it was 2.06%; in experiment [3], 4.1%; in experiment [4], 4.31%; in experiment [5], 1.34%; in experiment [6], 2.72%. Moreover, the inhibition in experiment [7] is 0.18%; in [8], 1.98%; in experiment [9] it was 3.58%; in [10], 1%; in [11], 3.66%; in [12] it was 2.19%. Further, the inhibition in experiment [13] is 3.71%; in [14], -0.17%; in experiment [15], 0.46%; in experiment [16], 1.82%; in experiment [17] it was 3.93%; in [18], 0.97%. The inhibition is 0.89% in experiment [19] and 2.5% in experiment [20].

With `CN(c1ccc(NC(=O)Nc2ccc(OC(F)(F)F)cc2)cc1)c1ccnc(Nc2cccc(S(N)(=O)=O)c2)n1`, the inhibition in experiment [1] is -0.89%; in [2] it was 2.63%; in experiment [3], 1.43%; in experiment [4], 3.27%; in experiment [5], 4.82%; in [6], 7.71%. Also, the inhibition is 2.44% in [7]; 0.3% in [8]; 1.3% in experiment [9]; -1.16% in [10]; 2.41% in experiment [11]; -0.52% in [12]. Also, the inhibition in experiment [13] is 10.1%; in [14], 1.53%; in [15] it was 5.53%; in experiment [16], 1.94%; in experiment [17] it was 1.96%; in [18], -0.31%. Further, the inhibition came out at 0.2% in experiment [19] and 3.05% in experiment [20].
